# B1: unnamed (peptide)
# chain: FVLRYYILIPHEQWD
# Molecular target: AgAbp1
# Test: SPOT peptide array binding signal intensity (averaged, normalized) (arbitrary units (background-subtracted, floor 0; scale differs between SH3 domains)); higher = stronger binding of the SH3 domain to the peptide
# Outline: (§1)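 Spot intensities were captured after detection with anti-GST antibody, an HRP-linked anti-mouse secondary and luminol, and quantified with Genespotter. The probes were GST-fused SH3 domains from four yeast species, produced in E. coli BL21(DE3), purified on glutathione Sepharose and incubated at 10 μg/ml overnight at 4°C on cellulose-bound synthetic 15-mer peptides with cysteines replaced by serines. Binding signal is the normalized, background-subtracted spot intensity averaged over replicates, and its arbitrary units differ between domains.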
row,Binder,SPOT peptide array binding signal intensity
1,B1,6

# Molecular target: AgBbc1
# Test: as above
# Outline: as §1
row,Binder,SPOT peptide array binding signal intensity
1,B1,≤ 0

# Molecular target: AgBem1-D1
# Test: as above
# Outline: as §1
row,Binder,SPOT peptide array binding signal intensity
1,B1,190

# Molecular target: AgBzz1-D1
# Test: as above
# Outline: as §1
row,Binder,SPOT peptide array binding signal intensity
1,B1,≤ 0

# Molecular target: AgBzz1-D2
# Test: as above
# Outline: as §1
row,Binder,SPOT peptide array binding signal intensity
1,B1,5.5

# Molecular target: AgCyk3
# Test: as above
# Outline: as §1
row,Binder,SPOT peptide array binding signal intensity
1,B1,13.5

# Molecular target: AgFus1
# Test: as above
# Outline: as §1
row,Binder,SPOT peptide array binding signal intensity
1,B1,1800

# Molecular target: AgHof1
# Test: as above
# Outline: as §1
row,Binder,SPOT peptide array binding signal intensity
1,B1,5

# Molecular target: AgHse1
# Test: as above
# Outline: as §1
row,Binder,SPOT peptide array binding signal intensity
1,B1,1200

# Molecular target: AgLsb1
# Test: as above
# Outline: as §1
row,Binder,SPOT peptide array binding signal intensity
1,B1,3

# Molecular target: AgLsb4
# Test: as above
# Outline: as §1
row,Binder,SPOT peptide array binding signal intensity
1,B1,334

# Molecular target: AgMyo5
# Test: as above
# Outline: as §1
row,Binder,SPOT peptide array binding signal intensity
1,B1,1

# Molecular target: AgNbp2
# Test: as above
# Outline: as §1
row,Binder,SPOT peptide array binding signal intensity
1,B1,82.5

# Molecular target: AgRvs167
# Test: as above
# Outline: as §1
row,Binder,SPOT peptide array binding signal intensity
1,B1,2.5

# Molecular target: AgSho1
# Test: as above
# Outline: as §1
row,Binder,SPOT peptide array binding signal intensity
1,B1,218

# Molecular target: AgSla1-D1-D2
# Test: as above
# Outline: as §1
row,Binder,SPOT peptide array binding signal intensity
1,B1,14.5

# Molecular target: AgSla1-D3
# Test: as above
# Outline: as §1
row,Binder,SPOT peptide array binding signal intensity
1,B1,2.75

# Molecular target: CaAbp1-D1
# Test: as above
# Outline: as §1
row,Binder,SPOT peptide array binding signal intensity
1,B1,30.5

# Molecular target: CaAbp1-D2
# Test: as above
# Outline: as §1
row,Binder,SPOT peptide array binding signal intensity
1,B1,78.5

# Molecular target: CaBbc1
# Test: as above
# Outline: as §1
row,Binder,SPOT peptide array binding signal intensity
1,B1,0.25

# Molecular target: CaBem1-D1
# Test: as above
# Outline: as §1
row,Binder,SPOT peptide array binding signal intensity
1,B1,≤ 0

# Molecular target: CaBzz1-D1
# Test: as above
# Outline: as §1
row,Binder,SPOT peptide array binding signal intensity
1,B1,63

# Molecular target: CaBzz1-D2
# Test: as above
# Outline: as §1
row,Binder,SPOT peptide array binding signal intensity
1,B1,36.8

# Molecular target: CaCyk3
# Test: as above
# Outline: as §1
row,Binder,SPOT peptide array binding signal intensity
1,B1,5

# Molecular target: CaFus1
# Test: as above
# Outline: as §1
row,Binder,SPOT peptide array binding signal intensity
1,B1,3930

# Molecular target: CaHof1
# Test: as above
# Outline: as §1
row,Binder,SPOT peptide array binding signal intensity
1,B1,0.75

# Molecular target: CaHse1
# Test: as above
# Outline: as §1
row,Binder,SPOT peptide array binding signal intensity
1,B1,174

# Molecular target: CaLsb1
# Test: as above
# Outline: as §1
row,Binder,SPOT peptide array binding signal intensity
1,B1,6.5

# Molecular target: CaLsb4
# Test: as above
# Outline: as §1
row,Binder,SPOT peptide array binding signal intensity
1,B1,31.5

# Molecular target: CaMyo5
# Test: as above
# Outline: as §1
row,Binder,SPOT peptide array binding signal intensity
1,B1,31.5

# Molecular target: CaNbp2
# Test: as above
# Outline: as §1
row,Binder,SPOT peptide array binding signal intensity
1,B1,595

# Molecular target: CaRvs167
# Test: as above
# Outline: as §1
row,Binder,SPOT peptide array binding signal intensity
1,B1,216

# Molecular target: CaRvs167-3
# Test: as above
# Outline: as §1
row,Binder,SPOT peptide array binding signal intensity
1,B1,119

# Molecular target: CaSho1
# Test: as above
# Outline: as §1
row,Binder,SPOT peptide array binding signal intensity
1,B1,666

# Molecular target: CaSla1-D1-D2
# Test: as above
# Outline: as §1
row,Binder,SPOT peptide array binding signal intensity
1,B1,≤ 0

# Molecular target: CaSla1-D3
# Test: as above
# Outline: as §1
row,Binder,SPOT peptide array binding signal intensity
1,B1,163

# Molecular target: ScAbp1
# Test: as above
# Outline: as §1
row,Binder,SPOT peptide array binding signal intensity
1,B1,≤ 0
